An excerpt weighted towards active compounds, which were near 3.3% of everything screened.
ERAP1 inh: ERAP1 (human) enzyme inhibition | recombinant ERAP1, Leu-AMC fluorescence, 60 min | inhibition, % at 10.7 µM | 0.15% of 340,000 active;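 active = mean replicate inhibition of at least 30%, or all replicates individually reaching that 30% level; inactive = mean below 30% and not every replicate reaching it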;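 also: 0% = neutral control wells and 100% = L-leucinethiol positive control wells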
GSIS activator: primary screen for activators of insulin secretion dependent on glucose, INS-1E cells, GLuc reporter luminescence. INS-1E GLuc reporter insulin secretion, 2-3 h. activation, % at 16.6 µM. 0.61% of 370,000 active;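 active = lowest replicate activation of at least 40%, so every replicate reaches that level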;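 also: 0% = median of neutral control wells and 100% = median of IBMX positive control wells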
SIRT5 inh: sirtuin-5 (human) deacylase inhibition; Purified SirT5, succinyl-peptide AMC, trypsin-coupled fluorescence; inhibition, % at 15 µM; 1.1% of 330,000 active; AID 652115; in the data active = inhibition above about 15%
Target sequence (Q9NXA8 whole entry, looked up): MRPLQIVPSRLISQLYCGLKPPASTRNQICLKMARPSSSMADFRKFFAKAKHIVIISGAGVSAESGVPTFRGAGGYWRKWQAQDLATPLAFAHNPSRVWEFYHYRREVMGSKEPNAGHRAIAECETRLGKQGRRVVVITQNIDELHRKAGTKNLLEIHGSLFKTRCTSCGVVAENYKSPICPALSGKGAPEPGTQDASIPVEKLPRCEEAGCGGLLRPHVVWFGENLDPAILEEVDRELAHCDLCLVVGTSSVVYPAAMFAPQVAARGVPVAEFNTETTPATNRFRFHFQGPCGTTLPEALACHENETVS
FGF22 binding: FGF22 (human) thermal shift binding; 1.5% of 340,000 active; recombinant FGF22 thermal shift, SYPRO orange fluorescence; percent of sucrose octasulfate shift, DMSO zero; activity (Tm shift, normalised), % at 9.99 µM;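 active = mean Tm shift, scaled 0 neutral to 100 positive control, at about 1.3% or above, every replicate too, limit read from the data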
Target sequence (Q9HCT0 whole entry, looked up): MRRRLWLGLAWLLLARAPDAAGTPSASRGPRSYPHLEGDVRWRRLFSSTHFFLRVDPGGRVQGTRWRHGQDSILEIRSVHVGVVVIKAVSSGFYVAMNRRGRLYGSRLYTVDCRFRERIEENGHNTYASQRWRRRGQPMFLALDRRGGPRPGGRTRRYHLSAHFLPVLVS
CASP6 VEID inh: caspase-6 (human) enzyme inhibition | 0.53% of 350,000 active | P55212 | purified caspase-6, Z-VEID-R110 cleavage fluorescence | AID 686996 | inhibition, % at 12.5 µM;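 active = mean inhibition across replicates at least about 35%, with every replicate also reaching that limit, limit read from the data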;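 also: 0% = median of neutral control wells and 100% = no fluorescence left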
Numbers without * were called inactive; x = no result shown; + = active, no number.

SMILES	ERAP1 inh	GSIS activator	SIRT5 inh	FGF22 binding	CASP6 VEID inh
CCOc1ccc(NC(=O)C(CC(=O)O)Cc2ccc(Br)cc2)cc1 (configuration not stated)	-0.1	-8.3	2.9	0.1	-0.5
C[C@H](CO)N1C[C@H](C)[C@H](CN(C)C(=O)Nc2ccccc2)Oc2c(NS(=O)(=O)c3cccs3)cccc2C1=O	x	2.9	x	x	x
CCOc1ccc(CCN2C(=O)C(=O)N([C@@H](CC(C)C)CN3CCC[C@H]3CN3C(=O)C(=O)NC[C@@H]3CC(C)C)C[C@@H]2Cc2ccc(O)cc2)cc1	1.5	2.0	-0.2	0.0	2.6
CC(=O)OCC1=C(C(=O)O)N2C(=O)C(NC(=O)c3ccc(COc4ccc(Cl)cc4)o3)C2SC1 (configuration not stated)	2.1	10.5	-2.6	42.4	59.8*
CO[C@H]1CN(C)C(=O)c2cc(NC(=O)CC(F)(F)F)ccc2OC[C@@H](C)N(S(=O)(=O)c2cn(C)cn2)C[C@@H]1C	1.5	-0.4	0.5	0.0	7.2
CC(C)NC(=O)N(C)C[C@H]1Oc2ccc(NC(=O)Cc3cn(C)c4ccccc34)cc2CC(=O)N([C@H](C)CO)C[C@@H]1C	-0.7	3.4	10.2	-0.1	-3.9
CN1c2ccc(-c3ccccc3)cc2[C@@H]2[C@@H](CCN2C(=O)Nc2ccccc2F)[C@@H]1CO	2.8	19.4	-0.9	-0.9	0.4
S=C(NCc1ccccc1)N1CCCCC1	-6.5	-9.3	7.7	-0.1	-1.0
COc1ccccc1-c1cnc2c(c1)C(=O)N([C@H](C)CO)C[C@H](C)[C@@H](CN(C)C(=O)c1cccnc1)O2	-3.3	8.0	-2.5	0.1	-0.4
CCc1n[nH]c(=S)n1N=C1CCC(C)CC1 (configuration not stated)	1.1	5.1	-1.5	43.0*	4.7
Fc1ccc(CCNC(=S)Nc2ccc(F)c(Cl)c2)cc1	0.5	21.6	-4.0	1.9*	5.7
CC(=O)c1ccccc1NS(=O)(=O)c1cccc2nonc12	3.3	1.2	2.0	0.1	1.7
CC1(C)OC2CC3C4CC(F)C5=CC(=O)C=CC5(C)C4(F)C(O)CC3(C)C2(C(=O)CO)O1 (configuration not stated)	0.4	-15.9	17.5*	-0.6	-1.1
CCOc1ccc(NC(=O)CCC(=O)N/N=C/c2ccc3c(c2)OCO3)cc1	1.3	0.1	-1.6	-0.1	1.6
COc1cc(OC)c(-c2nn3c(C4CCCCC4)nnc3s2)cc1OC	5.0	28.9	-4.6	0.0	43.1*
CCN(CC)c1ccc(NC(=O)CSc2nc3nc(C)cc(C)c3c(=O)[nH]2)cc1	-0.3	42.1*	4.3	-1.9	4.2
CCNC(=O)Nc1ccc2c(c1)C(=O)N(C)[C@H]1CC[C@H](CC(=O)Nc3cccc(F)c3)O[C@@H]1CO2	x	5.2	-6.6	-0.2	x
C[C@@H]1CN([C@H](C)CO)C(=O)c2ccccc2-c2ccccc2CO[C@H]1CN(C)S(=O)(=O)c1ccccc1F	-1.2	8.9	-1.5	-0.2	1.4
COc1ccc(-c2ccc([C@@H]3[C@H]4CN(C(=O)Cc5ccccn5)CC(=O)N4[C@H]3CO)cc2)cc1	x	-0.9	27.7*	x	x
CCC(=O)c1ccc(N2CCN(C(=O)c3ccccc3)CC2)c(F)c1	6.8	-6.8	-2.7	0.1	88.4*
C[n+]1c2n(c3ccccc31)N=C(c1cc(C(C)(C)C)c(O)c(C(C)(C)C)c1)CS2	7.0	301.2*	0.7	42.4	3.7
C[C@H]1CN([C@@H](C)CO)C(=O)c2cc(-c3ccccc3)cnc2O[C@@H]1CN(C)C(=O)Nc1ccc2c(c1)OCO2	1.4	-16.5	9.5*	0.1	-1.5
O=C(/C=C/c1ccco1)Nc1sc2c(c1C(=O)O)CCC2	7.1	15.1	10.9	0.0	60.7*
Cc1noc(C)c1NC(=O)N(C)C[C@H]1OCCCC[C@@H](C)Oc2ccc(NS(=O)(=O)c3c(C)noc3C)cc2C(=O)N([C@H](C)CO)C[C@@H]1C	-1.2	10.0	28.3*	-0.1	1.3
COc1ccc(S(=O)(=O)N(C)C[C@@H]2Oc3c(NC(=O)c4ccncc4)cccc3C(=O)N([C@@H](C)CO)C[C@@H]2C)cc1	0.7	20.2	-2.1	0.1	1.2
SMILES	ERAP1 inh	GSIS activator	SIRT5 inh	FGF22 binding	CASP6 VEID inh
CCN(CC)CCNC(=O)c1ccc(NC(=O)c2ccc(S(=O)(=O)N(C)c3ccccc3OC)cc2)cc1	-2.2	-9.5	1.2	0.0	-30.8
Cc1c(NS(=O)(=O)c2cc(C(=O)NCc3cccc(Cl)c3)ccc2Cl)c(=O)n(-c2ccccc2)n1C	6.0	-9.1	-0.9	0.0	0.6
Cc1cc(C)nc(NC(N)=NCCc2c[nH]c3ccccc23)n1	-1.6	44.8*	-1.8	0.1	-4.2
Cc1ccc(S(=O)(=O)N(C)C[C@H]2Oc3ccc(NS(=O)(=O)c4c(C)noc4C)cc3C(=O)N([C@@H](C)CO)C[C@@H]2C)cc1	0.3	-3.2	-5.4	-0.3	0.3
FC(F)(F)c1ccccc1Cc1c(-c2cccc(Br)c2)nc2ccc(Br)cn12	1.6	2.6	-0.5	19.9*	3.3
Cc1nnc(SCC2=C(C(=O)O)N3C(=O)C(NC(=O)Cn4nc(C(F)F)cc4C)C3SC2)s1 (configuration not stated)	-2.0	-7.9	-2.5	0.2	11.4
CCCNC(=O)C[C@@H]1CC[C@H]2[C@@H](COC[C@@H](O)CN2C(=O)Nc2cccc(Cl)c2)O1	-7.3	-19.8	1.7	-0.2	6.0
CCNc1ccc(C(=O)OCC(=O)NC(=O)NCC(C)C)cc1[N+](=O)[O-]	3.2	-1.0	-1.3	-0.8	-2.5
C=CCN=C1CC(C)(C)C(C(=O)OC)C(O)=C1C(=O)CCC (configuration not stated)	-2.4	72.5*	-0.7	42.3	0.2
COc1ccc(NC(=S)NCc2ccc3c(c2)OCO3)cc1	-1.4	-7.4	-3.8	43.2*	-3.3
COc1cccc(NC(=O)N(C)C[C@@H]2Oc3cc(C#Cc4ccccc4)ccc3S(=O)(=O)N([C@H](C)CO)C[C@H]2C)c1	-1.5	-2.4	19.3*	-0.2	-4.2
Cc1ccccc1-c1cnc2c(c1)C(=O)N([C@@H](C)CO)C[C@@H](C)[C@@H](CN(C)Cc1cncnc1)O2	x	30.0	-5.7	0.0	x
CC(C)C(=O)N[C@H]1CCC2C3CC=C4C[C@@H](O)CC[C@]4(C)C3CC[C@@]21C (some centres not stated)	11.4	19.3	0.2	0.0	-2.4
CCOc1ccccc1NC(=S)N(CCC(C)C)C1CCN(C(C)=O)CC1	x	x	18.5*	-0.3	3.0
O=C(C[C@H]1CC[C@H]2[C@@H](COC[C@@H](O)CN2S(=O)(=O)c2ccccc2)O1)Nc1ccc(-c2ccccc2)cc1	1.9	-7.2	17.8*	-0.1	0.8
CC1(C)C2CC=C(/C=N/NC(=O)c3ccccc3O)C1C2 (configuration not stated)	-1.5	6.9	-0.2	43.0*	3.5
O=C1ON=C(c2ccc(Cl)c([N+](=O)[O-])c2)/C1=C/c1cccc([N+](=O)[O-])c1O	98.6*	0.9	-3.0	0.0	0.3
O=C(Nc1nccs1)c1ccccn1	2.1	5.3	-5.5	43.0*	0.5
COc1ccc(S(=O)(=O)N(C)C[C@H]2OCCCC[C@@H](C)Oc3ccc(NC(=O)CCCCCC(=O)Nc4ccccc4N)cc3C(=O)N([C@H](C)CO)C[C@@H]2C)cc1	x	3.1	x	-0.1	x
FC(F)(F)c1cc(CCN2CCNC[C@H]2Cc2cccc3ccccc23)cc(C(F)(F)F)c1	4.1	+	1.9	0.1	10.2
O=C(OC(C(=O)NCC1CCCO1)c1ccccn1)c1cccs1 (configuration not stated)	1.1	-0.2	-1.0	0.3	1.7
Clc1ccc(CNc2ncnc3[nH]ncc23)c(Cl)c1	3.5	-14.3	x	43.2*	-3.4
O=C(O)c1ccc(NS(=O)(=O)/C=C/c2ccccc2)cc1O	1.8	12.2	0.5	1.0	43.5*
COc1ccc(-c2cc(=O)c3cc(O)ccc3o2)cc1	1.6	-2.5	x	-0.1	-2.3
COc1ccc(CCN2C(=O)[C@@]3(Cc4ccccc42)c2ccccc2C(=O)N(C2CCCCC2)[C@H]3c2ccc(CO)cc2)cc1	0.9	x	0.9	-0.1	0.1
COCC(=O)N1C[C@H](C)[C@@H](OC)CN(C)C(=O)c2ccc(NC(=O)c3ccc(OC)cc3)cc2OC[C@@H]1C	-10.7	-5.7	6.7	0.1	1.8
N=C1/C(=C\c2ccc(Br)o2)C(=O)N=C2SC(CC(=O)N3CCCCC3)=NN12	-1.3	-0.4	20.6*	0.0	-1.3

Compound activity: PubChem BioAssay, Broad Institute
